{
  "source": "ChEMBL document CHEMBL3433997",
  "about": "“St. Jude Leishmania screening dataset” (2016)",
  "data": [
    {"target": "Solute carrier family 2, facilitated glucose transporter member 1 (Homo sapiens) (UniProt P11166)", "sequence (P11166 whole entry)": "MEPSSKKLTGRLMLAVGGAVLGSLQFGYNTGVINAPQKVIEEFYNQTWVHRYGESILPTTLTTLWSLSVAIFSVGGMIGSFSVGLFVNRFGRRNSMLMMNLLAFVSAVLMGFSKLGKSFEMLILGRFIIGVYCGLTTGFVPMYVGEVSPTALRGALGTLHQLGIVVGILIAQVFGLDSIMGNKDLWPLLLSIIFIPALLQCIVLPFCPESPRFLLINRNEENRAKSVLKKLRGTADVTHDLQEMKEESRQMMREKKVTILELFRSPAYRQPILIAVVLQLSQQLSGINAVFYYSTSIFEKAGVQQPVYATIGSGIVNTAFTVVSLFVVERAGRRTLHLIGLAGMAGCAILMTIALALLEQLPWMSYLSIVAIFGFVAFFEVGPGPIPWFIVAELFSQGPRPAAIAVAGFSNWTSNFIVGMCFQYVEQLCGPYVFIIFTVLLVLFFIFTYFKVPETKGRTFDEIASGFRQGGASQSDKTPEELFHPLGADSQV", "test": "ST_JUDE_LEISH: Cytotoxicity at 2uM final concentration against transgenic Leishmania Mexicana promastigotes LmGLUT1 that are glucose transport deficient and complemented with the human glucose transporter GLUT1. Activity is measured by DNA content using SYBR green in vitro", "format": "functional", "units": {"inhibition": "%"}, "values": [
      {"smiles": "COc1ccc2[nH]c(C)cc(=NN=Cc3cccc(F)c3)c2c1", "inhibition": 5.17},
      {"smiles": "Cc1ccc(C(=O)N2CCN(Cc3nccs3)CC2)cc1", "inhibition": 1.23},
      {"smiles": "O=c1cc(NCCCNCc2[nH]c3cc(Cl)ccc3c2Cl)[nH]c2ccccc12", "inhibition": 5.19},
      {"smiles": "CS(=O)(=O)NCCCNCc1ccc(-c2cccc(-c3nc4cc(C(F)(F)F)ccc4[nH]3)c2)cc1", "inhibition": 5.19},
      {"smiles": "Cc1n[nH]c2ccc(-c3cc(OC[C@@H](N)Cc4ccccc4)cnc3-c3cc4ccccc4s3)cc12", "inhibition": 8.58},
      {"smiles": "O=C(/C=C/c1ccccc1O)N1CCC(CCN2CCC(c3c[nH]c4ccccc34)CC2)CC1", "inhibition": -5.26},
      {"smiles": "Cc1cc(N(C)C)nc(Nc2ccc(NC(=O)c3ccccc3Cl)cc2)n1", "inhibition": -1.66},
      {"smiles": "N#Cc1cccc(C(=O)NC2CCN(c3ccnc(Nc4ccc(F)cc4)n3)C2)c1", "note": "(stereo unspecified)", "inhibition": 2.56},
      {"smiles": "CCCCCCn1c2c(c(=N)c3c1CCC3)CCCC2", "inhibition": 78.2},
      {"smiles": "CCn1cc(C=C2Oc3c(ccc(O)c3CN3CCCCC3C)C2=O)c2ccccc21", "note": "(stereo unspecified)", "inhibition": 4.31},
      {"smiles": "COc1ccc(C=NNc2nc3ccccc3[nH]2)cc1O", "inhibition": -3.31},
      {"smiles": "CC(CN(C)C)C(=O)Nc1ccc(-c2ccc(-c3nc4ccccc4[nH]3)cc2)cc1", "note": "(stereo unspecified)", "inhibition": 3.03},
      {"smiles": "O=C(Nc1ccc(-c2cccc(-c3nc4cc(C(F)(F)F)ccc4[nH]3)c2)cc1)Nc1ccc(Cl)c(Cl)c1", "inhibition": 10.9},
      {"smiles": "CCCCCCCC1CC(CC(=O)Nc2ccnc3ccc(OC)cc23)CN1", "note": "(stereo unspecified)", "inhibition": 1.6},
      {"smiles": "CN1CCCN(Cc2cccc(-c3cccc(NS(=O)(=O)c4cccc5cccnc45)c3)c2)CC1", "inhibition": 10.4},
      {"smiles": "O=C(NC1c2ccccc2Oc2ccccc21)c1ccccc1O", "inhibition": -3}
    ]}
  ]
}
